The source of these data is PubChem BioAssay (Tox21).

Assay [1] is described as follows: qHTS assay to identify small molecule antagonists of the glucocorticoid receptor (GR) signaling pathway - cell viability counter screen (AID 720693). Further: nearly all actives have a fitted effect of over 55% in size. Further: potency means the concentration at half of the fitted maximal effect. A general note: Quantitative high-throughput screening tests each substance at several concentrations.
Assay [2] is described as follows: qHTS assay for identifying genotoxic compounds that show differential cytotoxicity against isogenic chicken DT40 cell lines with known DNA damage response pathways - wild type cell line (AID 743012). Further: nearly all actives have a fitted effect of over 60% in size. Further: potency means the concentration at half of the fitted maximal effect. In outline: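 Quantitative HTS on parental DT40 cells: 40 h compound treatment at 37 C/5% CO2, with viability then determined by CellTiter-Glo luminescence. Values serve as the DNA repair-proficient reference for differential cytotoxicity.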

A short description of assay [3]: qHTS assay for identifying genotoxic compounds that show differential cytotoxicity against isogenic chicken DT40 cell lines with known DNA damage response pathways - Rev3 mutant cell line (AID 743014). Further: nearly all actives have a fitted effect of over 55% in size. Further: potency means the concentration at half of the fitted maximal effect.
Assay [4] can be described thus: qHTS assay to identify small molecule antagonists of the androgen receptor (AR) signaling pathway - cell viability counter screen (AID 743033; further: nearly all actives have a fitted effect of over 45% in size).
The nature of assay [5]: qHTS assay to identify small molecule antagonists of the androgen receptor (AR) signaling pathway using the MDA cell line - cell viability counter screen (AID 743041; further: nearly all actives have a fitted effect of over 45% in size). In outline:
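MDA-kb2 AR-luc human breast carcinoma cells (MMTV-luciferase, AR/GR responsive) were treated with compounds plus R1881 agonist for 16 h at 37 °C. Viability was read as CellTiter-Fluor fluorescence in the same wells as the reporter assay.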

Assay [6] can be described thus: qHTS assay to identify small molecule antagonists of the thyroid receptor (TR) signaling pathway - cell viability counter screen (AID 743064). Further: nearly all actives have a fitted effect of over 50% in size. Further: potency means the concentration at half of the fitted maximal effect. The method, boiled down: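 GH3.TRE-Luc rat pituitary cells carrying a TRE-luciferase reporter were treated with compound plus 1 nM T3 (final) for 23.5 h at 37 °C. Viability was then read in the same wells by CellTiter-Fluor fluorescence after a further 30 min.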

Assay [7] in a line: qHTS assay to identify small molecule antagonists of the thyroid receptor (TR) signaling pathway (AID 743065). Further: nearly all actives have a fitted effect of over 55% in size. Further: potency means the concentration at half of the fitted maximal effect. In outline:
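GH3.TRE-Luc rat pituitary cells carrying two TR response elements driving luciferase were plated for 4 h, given compound plus 1 nM T3 (final), and incubated 23.5 h at 37 C. ONE-Glo luminescence measured reporter inhibition; CellTiter-Fluor fluorescence tracked cytotoxicity.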

Assay [8] relates to thyroid hormone receptor (rat, GH3 cells). Kind of assay: qHTS assay to identify small molecule agonists of the thyroid receptor (TR) signaling pathway (AID 743066; calls by dose curve; further: potency means the concentration at half of the fitted maximal effect).
Assay [9] is described as follows: qHTS assay to identify small molecule antagonists of the estrogen receptor alpha (ER-alpha) signaling pathway - cell viability counter screen (AID 743074; calls by dose curve; further: nearly all actives have a fitted effect of over 45% in size).
Assay [10] in a line: qHTS assay to identify small molecule antagonists of the estrogen receptor alpha (ER-alpha) signaling pathway using the BG1 cell line - cell viability counter screen (AID 743081).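 Further: compound given together with 17beta-estradiol as the ER stimulus; nearly all actives have a fitted effect of over 45% in size.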 Further: potency means the concentration at half of the fitted maximal effect.
Assay [11] addresses Aromatase (Homo sapiens) (UniProt P11511). Kind of assay: qHTS assay to identify aromatase inhibitors (AID 743083). Further: nearly all actives have a fitted effect of over 55% in size. Further: potency means the concentration at half of the fitted maximal effect.
In assay [12] the target is Estrogen receptor (Homo sapiens) (UniProt P03372). Kind of assay: qHTS assay to identify small molecule antagonists of the estrogen receptor alpha (ER-alpha) signaling pathway (AID 743069; active means well fitted curve in the direction sought with a large enough effect in the signal ratio in the repeat runs, not every such curve was filed as active; inconclusive means weak or mixed curves, or effect the other way; inactive means no such curve, though single readings can be large or run the other way; the % refers to the signal ratio; further: potency means the concentration at half of the fitted maximal effect). In outline:
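HEK293 cells stably carrying an ER-alpha-UAS-bla beta-lactamase reporter were pre-cultured overnight in 2% charcoal-stripped FBS medium. Test compounds in DMSO were added together with 17beta-estradiol for 18 hr at 37C. Read-out was fluorescence after 2 hr with LiveBLAzer B/G FRET substrate at room temperature.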

For assay [13] the target is unchanged. Kind of assay: qHTS assay to identify small molecule agonists of the estrogen receptor alpha (ER-alpha) signaling pathway (AID 743075; calls by dose curve; further: potency means the concentration at half of the fitted maximal effect).
Assay [14] shares this target. Kind of assay: qHTS assay to identify small molecule agonists of the estrogen receptor alpha (ER-alpha) signaling pathway using the BG1 cell line (AID 743079). Further: nearly all actives have a fitted effect of over 20% in size. Further: potency means the concentration at half of the fitted maximal effect.
Assay [15] in a line: qHTS assay to identify small molecule antagonists of the estrogen receptor alpha (ER-alpha) signaling pathway using the BG1 cell line (AID 743080; calls by dose curve;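 further: BG1 cells stimulated with 17beta-estradiol alongside compound; nearly all actives have a fitted effect of over 25% in size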; further: potency means the concentration at half of the fitted maximal effect). In outline:
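BG1-Luc-4E2 cells (endogenous full-length ER-alpha, stable 4×ERE-luciferase) were starved 5 days in phenol-red-free medium with 10% charcoal-stripped FBS, plated 24 h, then given compound plus 17beta-estradiol for 21.5 h at 37 C; ONE-Glo luminescence read after 30 min.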

Assay [16] can be described thus: qHTS assay for identifying genotoxic compounds that show differential cytotoxicity against isogenic chicken DT40 cell lines with known DNA damage response pathways - Rad54/Ku70 mutant cell line (AID 743015). Further: nearly all actives have a fitted effect of over 60% in size. Further: potency means the concentration at half of the fitted maximal effect.
The target in assay [17] is Androgen receptor (Homo sapiens) (UniProt P10275). In words: qHTS assay to identify small molecule antagonists of the androgen receptor (AR) signaling pathway (AID 743035; active means well fitted inhibition curve with a large enough effect in the signal ratio in the repeat runs, not every such curve was filed as active; inconclusive means weak or mixed curves, or effect the other way; inactive means no such curve, though single readings can be large or run the other way; the % refers to the signal ratio). The method, boiled down:
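Cell line: GeneBLAzer AR-UAS-bla GripTite (HEK293). Stimulus: R1881 added after compound. Exposure: 16 h, 37C, 5% CO2. Readout: LiveBLAzer B/G FRET fluorescence after 2 h at room temperature.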

Assay [18] shares this target. In words: qHTS assay to identify small molecule agonists of the androgen receptor (AR) signaling pathway (AID 743036; active means well fitted activation curve with a large enough effect in the signal ratio in the repeat runs, with a control signal flat, not every such curve was filed as active; inconclusive means weak or mixed curves, or effect the other way; inactive means no such curve, though single readings can be large or run the other way; the % refers to the signal ratio). In outline:
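HEK293 cells stably carrying a UAS-driven beta-lactamase reporter (GeneBLAzer AR-UAS-bla-GripTite) were plated at 2,000 cells/well, rested 4 h at 37C, then exposed to compounds in DMSO for 16 h. LiveBLAzer B/G FRET substrate was added for 2 h at room temperature; fluorescence read.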

For assay [19] the target is unchanged. Kind of assay: qHTS assay to identify small molecule agonists of the androgen receptor (AR) signaling pathway using the MDA cell line (AID 743040; further: nearly all actives have a fitted effect of over 20% in size). The method, boiled down: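 MDA-kb2 breast carcinoma cells stably carrying an MMTV-driven luciferase reporter (AR- and GR-responsive) were seeded and held 5 h at 37C, 0% CO2, then exposed to compounds in DMSO for 16 h. Luminescence was read 30 min after ONE-Glo addition.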

Assay [20] has the same target. In words: qHTS assay to identify small molecule antagonists of the androgen receptor (AR) signaling pathway using the MDA cell line (AID 743042; further: nearly all actives have a fitted effect of over 55% in size). The method, boiled down: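 MDA-kb2 cells (human breast carcinoma, stably carrying an MMTV-luciferase reporter responsive to AR and GR) were plated at 3,000 cells/well and preincubated 5 hr at 37C, then given compound plus R1881 agonist for 16 h. ONE-Glo luminescence was read.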

Calls of active or inactive are those of the source. Unless noted, the call rests on the fitted dose curve; in most records, active means well fitted curve in the direction sought with a large enough effect in the repeat runs; inconclusive means weak or mixed curves; inactive means no such curve, though single readings can be large; an effect the other way counts as inactive or inconclusive.

Chain of Aromatase (Homo sapiens) (P11511 whole entry, looked up): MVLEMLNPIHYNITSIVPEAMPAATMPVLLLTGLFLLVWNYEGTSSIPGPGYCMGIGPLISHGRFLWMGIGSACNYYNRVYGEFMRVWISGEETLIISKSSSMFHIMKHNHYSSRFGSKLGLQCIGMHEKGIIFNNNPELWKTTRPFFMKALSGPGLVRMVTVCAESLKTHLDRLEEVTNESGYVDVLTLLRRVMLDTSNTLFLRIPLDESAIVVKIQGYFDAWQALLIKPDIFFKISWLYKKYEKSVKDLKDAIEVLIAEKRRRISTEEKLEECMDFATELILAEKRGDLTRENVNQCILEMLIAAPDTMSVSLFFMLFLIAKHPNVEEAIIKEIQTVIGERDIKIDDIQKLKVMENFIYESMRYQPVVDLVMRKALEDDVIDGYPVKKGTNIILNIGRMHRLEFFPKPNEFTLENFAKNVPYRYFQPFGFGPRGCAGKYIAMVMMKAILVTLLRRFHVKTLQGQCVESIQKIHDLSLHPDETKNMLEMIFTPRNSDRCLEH
Chain of Estrogen receptor (Homo sapiens) (P03372 whole entry, looked up): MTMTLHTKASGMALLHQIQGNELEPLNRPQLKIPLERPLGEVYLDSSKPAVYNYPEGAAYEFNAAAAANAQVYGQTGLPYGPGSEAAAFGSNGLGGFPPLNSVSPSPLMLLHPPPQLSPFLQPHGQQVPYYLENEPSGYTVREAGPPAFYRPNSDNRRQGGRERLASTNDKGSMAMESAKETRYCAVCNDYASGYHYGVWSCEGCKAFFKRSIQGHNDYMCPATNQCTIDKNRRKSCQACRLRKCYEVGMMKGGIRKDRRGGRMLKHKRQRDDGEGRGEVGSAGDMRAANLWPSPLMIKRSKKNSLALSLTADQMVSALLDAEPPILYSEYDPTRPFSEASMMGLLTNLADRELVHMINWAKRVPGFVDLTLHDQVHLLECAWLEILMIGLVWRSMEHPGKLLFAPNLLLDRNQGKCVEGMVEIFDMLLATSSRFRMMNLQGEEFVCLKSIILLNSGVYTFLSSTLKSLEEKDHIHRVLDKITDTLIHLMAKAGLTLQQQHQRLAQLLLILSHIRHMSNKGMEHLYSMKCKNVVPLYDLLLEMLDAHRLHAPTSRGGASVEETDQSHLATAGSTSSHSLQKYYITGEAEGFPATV
Chain of Androgen receptor (Homo sapiens) (P10275 whole entry, looked up): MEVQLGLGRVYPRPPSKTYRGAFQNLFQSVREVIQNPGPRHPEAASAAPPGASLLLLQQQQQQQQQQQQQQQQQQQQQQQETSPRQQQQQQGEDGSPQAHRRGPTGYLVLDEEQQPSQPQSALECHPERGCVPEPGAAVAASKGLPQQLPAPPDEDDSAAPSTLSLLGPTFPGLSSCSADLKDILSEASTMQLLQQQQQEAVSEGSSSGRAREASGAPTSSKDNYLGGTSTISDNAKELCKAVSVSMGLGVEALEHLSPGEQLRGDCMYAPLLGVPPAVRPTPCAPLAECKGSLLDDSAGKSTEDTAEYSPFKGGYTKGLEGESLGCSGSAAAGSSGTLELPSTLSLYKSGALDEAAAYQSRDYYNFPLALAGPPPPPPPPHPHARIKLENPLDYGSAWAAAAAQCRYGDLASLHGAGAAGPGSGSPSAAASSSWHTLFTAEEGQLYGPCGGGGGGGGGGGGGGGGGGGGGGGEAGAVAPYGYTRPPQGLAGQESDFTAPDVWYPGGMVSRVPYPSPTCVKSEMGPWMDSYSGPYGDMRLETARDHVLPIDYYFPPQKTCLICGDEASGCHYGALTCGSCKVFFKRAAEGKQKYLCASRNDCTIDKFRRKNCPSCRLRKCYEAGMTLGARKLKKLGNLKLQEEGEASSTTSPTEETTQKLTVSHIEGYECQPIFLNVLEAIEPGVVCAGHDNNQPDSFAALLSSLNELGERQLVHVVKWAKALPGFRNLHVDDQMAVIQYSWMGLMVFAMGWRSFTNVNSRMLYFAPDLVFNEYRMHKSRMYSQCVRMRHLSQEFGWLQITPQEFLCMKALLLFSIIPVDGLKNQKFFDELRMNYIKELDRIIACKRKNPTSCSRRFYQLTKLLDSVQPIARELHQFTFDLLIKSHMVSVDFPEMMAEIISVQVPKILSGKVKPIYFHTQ

As to `C/C=C/C=C/CO`, the Potency entry in [1], in [2], in assay [4], in [5], in assay [6] and in assay [7] was “inactive” in each case. Besides, the Potency entry in [8], in [9], in assay [10] and in assay [11] was “inactive” throughout. The Potency in [3] was 61.1 µM (active).
For `c1ccc(CNCCNCc2ccccc2)cc1`, the Potency result in assay [1], in assay [2], in assay [3], in assay [4], in assay [6] and in assay [8] was “inactive” in each case. The Potency result in assay [12], in assay [9], in assay [13], in [14], in assay [15] and in assay [10] was “inactive” each time. The Potency result in assay [11] was “inactive”.
For the compound `CCCNCC(O)COc1ccccc1C(=O)CCc1ccccc1` (stereo not drawn), the Potency entry in assay [1], in assay [5], in assay [9] and in [10] was “inactive” each time. Also, the Potency in assay [2] was 6.68 µM (active); in assay [3], 11.9 µM (active); in assay [16], 11.9 µM (active); in assay [6], 29.8 µM (active); in assay [7], 23.7 µM (active).
For `Nc1ncn([C@H]2C[C@H](O)[C@@H](CO)O2)c(=O)n1`, the Potency result in assay [1], in assay [5], in [7], in [9], in assay [10] and in assay [11] was “inactive” throughout. Besides, the Potency in [2] is 0.106 µM (active); in [3], 0.106 µM (active); in [16], 0.0298 µM (active); in [8] it was 3.35 µM (active).
In the case of `O=C1OC(CN2CCOCC2)CN1/N=C/c1ccc([N+](=O)[O-])o1` (stereo not drawn), the Potency result in assay [1], in assay [2], in [3], in assay [17], in assay [18] and in assay [19] was “inactive” throughout. In addition, the Potency result in assay [5], in assay [20], in assay [6], in assay [7], in [8] and in assay [12] was “inactive” each time. Besides, the Potency result in [9], in assay [13], in assay [14], in assay [15], in assay [10] and in [11] was “inactive” throughout.
In the case of `Cc1oc2c(NC(=O)c3c(Cl)cccc3Cl)cccc2c1C(C)(C)O`, the Potency result in [1], in assay [8], in assay [13] and in assay [10] was “inactive” throughout. In addition, the Potency in [2] was 43.3 µM (active); in assay [3] it was 27.3 µM (active); in [16], 48.6 µM (active); in [7] it was 7.7 µM (active); in assay [12] it was 43.6 µM [inhibitor] (active).
Consider `CC1=CC[C@H](C(C)C)C=C1`, for which the Potency entry in [1], in assay [5], in [6], in [9], in [13] and in assay [14] was “inactive” throughout. Further, the Potency entry in [15], in assay [10] and in assay [11] was “inactive” each time. Moreover, the values for the Potency in [2], in assay [3] and in [16] were 61.1 µM (active), 68.6 µM (active) and 61.1 µM (active), respectively.
In the case of `CC(C)=CCC/C(C)=C/CC/C(C)=C/CO`, the Potency entry in assay [1], in assay [5], in assay [8], in assay [9] and in assay [10] was “inactive” throughout. Also, the Potency was 34.4 µM (active) in [2], 54.5 µM (active) in assay [3], 30.6 µM (active) in assay [16] and 61.1 µM (active) in assay [7].
On to `COc1cccc(N(C)C(=S)Oc2ccc3c(c2)CCCC3)n1`, for which the Potency result in [1], in [5], in assay [8], in assay [13], in [10] and in assay [11] was “inactive” throughout. Moreover, the Potency in assay [2], in assay [3] and in assay [16] was 26.6 µM (active) each time.
As for `CCN(CC)CCNc1ccc(CNC=O)c2sc3ccc(OC)cc3c(=O)c12`, the Potency in assay [1] was 38.9 µM (active); in assay [2], 8.63 µM (active); in assay [3] it was 9.69 µM (active); in assay [16], 0.969 µM (active); in assay [6], 8.63 µM (active); in [7], 24.3 µM (active). Also, the Potency in assay [13] is 4.36 µM [inconclusive] (active); in [14], 2.73 µM (active); in [10], 4.86 µM (active); in assay [11], 38.6 µM (active). Besides, the Potency result in [9] is “inactive”.
For `CCC(C)c1cc(C(C)(C)C)c(O)c(C(C)(C)C)c1` (stereo not drawn), the Potency entry in assay [1], in [2], in assay [3], in [16], in assay [5] and in [6] was “inactive” throughout. Besides, the Potency entry in [9] and in assay [10] was “inactive” in each case. Moreover, in assay [8], the Potency was 10.7 µM (active).
Consider `CC(=O)[O][Al][O]C(C)=O`, for which the Potency result in assay [1], in [2], in assay [3], in [16], in assay [5] and in assay [6] was “inactive” each time. The Potency result in [8], in [9], in assay [15], in assay [10] and in [11] was “inactive” each time.
Take `O=C1[C@H]2CCCC[C@H]2C(=O)N1CCCCN1CCN(c2nsc3ccccc23)CC1`: the Potency result in assay [1], in assay [8], in [9], in assay [13], in [14] and in assay [15] was “inactive” in each case. Moreover, the Potency in [2] was 6.68 µM (active); in assay [3], 5.96 µM (active); in [16], 5.96 µM (active); in [6], 21.1 µM (active); in [7], 29.8 µM (active); in [10], 29.8 µM (active). The Potency in assay [11] was 29.8 µM (active).
On to `CC(C)O.CC(C)O.CCOC(=O)/C=C(\C)O.CCOC(=O)/C=C(\C)O.[Ti]`, for which the Potency result in [1], in assay [2], in assay [3], in [16], in assay [5] and in assay [6] was “inactive” each time. Further, the Potency result in [7], in assay [8], in assay [9] and in assay [10] was “inactive” each time.
In the case of `CN(C)CCCN1c2ccccc2Sc2ccccc21`, the Potency entry in [1], in assay [5], in assay [8], in [9], in assay [10] and in [11] was “inactive” in each case. Moreover, the Potency is 9.02 µM (active) in assay [2], 5.69 µM (active) in assay [3], 10.1 µM (active) in assay [16] and 2.85 µM (active) in assay [6].
As for `CCOC(=O)NCCOc1ccc(Oc2ccccc2)cc1`, the Potency result in [1], in assay [7], in assay [8], in assay [9] and in assay [10] was “inactive” each time. Further, the Potency in assay [2] was 61.1 µM (active); in assay [3], 68.6 µM (active); in assay [16] it was 61.1 µM (active); in assay [12], 38.9 µM [inhibitor] (active); in assay [15], 61.1 µM (active).
`CC1(c2ccccc2)OC(C(=O)O)=CC1=O` (stereo not drawn): the Potency result in assay [1], in assay [2], in assay [3], in assay [16], in assay [5] and in assay [8] was “inactive” throughout. Further, the Potency entry in [9], in assay [10] and in assay [11] was “inactive” throughout.
